Hits are enriched below; roughly 27% of the tested compounds scored in any of these assays.
sEH inhibitor: soluble epoxide hydrolase (human) inhibition | P34913 | recombinant human sEH enzymatic activity assay | inhibition, % at 2 µM | actives 0.34% (n = 91,000); in the data active = inhibition above about 80%
Target sequence (P34913 whole entry, looked up): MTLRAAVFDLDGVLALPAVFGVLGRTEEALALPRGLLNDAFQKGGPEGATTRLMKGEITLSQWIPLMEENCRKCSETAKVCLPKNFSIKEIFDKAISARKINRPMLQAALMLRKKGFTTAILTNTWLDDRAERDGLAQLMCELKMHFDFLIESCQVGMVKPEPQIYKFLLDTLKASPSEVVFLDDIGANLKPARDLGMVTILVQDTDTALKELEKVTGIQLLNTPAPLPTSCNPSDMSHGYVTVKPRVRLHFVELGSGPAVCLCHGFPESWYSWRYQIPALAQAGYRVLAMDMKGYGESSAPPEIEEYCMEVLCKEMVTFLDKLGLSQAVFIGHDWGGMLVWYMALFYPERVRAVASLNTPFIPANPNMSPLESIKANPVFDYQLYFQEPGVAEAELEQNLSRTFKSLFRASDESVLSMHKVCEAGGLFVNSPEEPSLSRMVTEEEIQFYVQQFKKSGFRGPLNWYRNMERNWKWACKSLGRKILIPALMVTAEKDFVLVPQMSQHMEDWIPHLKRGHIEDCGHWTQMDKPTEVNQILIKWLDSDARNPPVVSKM
CYP2C19 activ: increases human CYP2C19 enzyme activity; P33261; recombinant CYP2C19, luciferin-H EGE luminescence; stronger effect = higher value; 0 = fully inhibited enzyme, 1 = untreated enzyme; activation factor at 5 µM; 96,000 tested, under 10 active;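 active = activation factor of at least 2 at 5 µM in the primary screen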;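 note: 0 = wells with 2.5 mM tranylcypromine and 1 = vehicle-only wells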
CYP2C19 inh: blocks human cytochrome P450 2C19 | AID 778 | CYP2C19 Supersomes, luciferin-H EGE luminescence, 30 min | actives 21% (n = 96,000) | inhibition, % at 5 µM;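 active = CYP2C19 inhibition above a set limit at 5 µM in the primary screen, cut at about 50% in these data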;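 note: plate controls were negative control wells for no effect and 2.5 mM tranylcypromine positive control for full effect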
sEH act: activators of human soluble epoxide hydrolase. purified human sEH enzymatic activity, activator screen. AID 717. actives 0.04% (n = 91,000). activation, % at 2 µM; in the data active = activation above about 37%
CYP2C9 inhib: blocks human cytochrome P450 2C9. P11712. CYP2C9 Supersomes, luciferin-H conversion, luminescence. inhibition, % at 5 µM. actives 20% (n = 96,000);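 active = blocking of liver enzyme CYP2C9 beyond about 50% at 5 µM, limit read from the data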
CYP2C9 act: CYP2C9 (human) activation; P11712; recombinant CYP2C9, luciferin-H conversion, luminescence; stronger effect = higher value; factor 1 = untreated enzyme, 0 = blocked; activation factor at 5 µM; actives 1.4% (n = 96,000); AID 1024;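 active = activation factor of 2 or more for CYP2C9 at a 5 µM dose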;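 note: 0 = sulfaphenazole-blocked wells and 1 = vehicle-only wells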
* = called active by the depositor.

Results for COc1ccc(C(=O)CSc2nnc(-c3cnccn3)n2Cc2ccco2)cc1 ?
sEH inhibitor: -21; CYP2C19 activ: 0.6; CYP2C19 inh: 40; sEH act: 20; CYP2C9 inhib: 54*; CYP2C9 act: 0.5

What do the screens show for `O=C(c1ccccc1)c1ccncc1`?
sEH inhibitor: 2; CYP2C19 activ: 0.8; CYP2C19 inh: 21; sEH act: -3; CYP2C9 inhib: 28; CYP2C9 act: 0.7

Results for COC(=O)CN1CCN(C(=O)c2ccc(F)cc2)c2ccccc2C1 ?
sEH inhibitor: -15; CYP2C19 activ: 0.5; CYP2C19 inh: 53*; sEH act: 16; CYP2C9 inhib: 1; CYP2C9 act: 1

What do the screens show for `O=C(CSc1nc(-c2ccccc2)c(-c2ccccc2)[nH]1)N1CCN(S(=O)(=O)c2ccccc2)CC1`?
sEH inhibitor: -5; CYP2C19 activ: 0.1; CYP2C19 inh: 86*; sEH act: 4; CYP2C9 inhib: 80*; CYP2C9 act: 0.2

What do the screens show for `O=C(CCCCCN1C(=O)c2ccccc2C1=O)Nc1ccc(S(=O)(=O)N2CCCCC2)cc1`?
sEH inhibitor: 66; CYP2C19 activ: 0.7; CYP2C19 inh: 26; sEH act: -66; CYP2C9 inhib: 83*; CYP2C9 act: 0.2

Results for C=CCN(C(=O)CCC(=O)O)C1CC(=O)N(c2ccc(OCCC)cc2)C1=O (stereo not given) ?
CYP2C19 activ: 0.9; CYP2C19 inh: 9; CYP2C9 inhib: 5; CYP2C9 act: 0.9

How did COC(=O)CCCCCCCCC(=O)Nc1nc2ccccc2s1 do in these assays?
sEH inhibitor: 4; CYP2C19 activ: 0.4; CYP2C19 inh: 63*; sEH act: 0; CYP2C9 inhib: 82*; CYP2C9 act: 0.2

Results for CCN(CC)CCCNC(=O)c1cc(-c2ccc(O)cc2)on1 ?
sEH inhibitor: 5; CYP2C19 activ: 1; CYP2C19 inh: 0; sEH act: -3; CYP2C9 inhib: -129; CYP2C9 act: 2.3*

What do the screens show for `COc1ccc(C2(CNC(=O)Cc3ccccc3)CCCC2)cc1OC`?
sEH inhibitor: 1; CYP2C19 activ: 0.4; CYP2C19 inh: 62*; sEH act: -1; CYP2C9 inhib: 35; CYP2C9 act: 0.7

Results for COc1ccc(-c2nnn(CC(=O)N(Cc3cccs3)C(C)C(=O)NC3CCCC3)n2)cc1OC (stereo not given) ?
sEH inhibitor: -26; CYP2C19 activ: 0.4; CYP2C19 inh: 57*; sEH act: 22; CYP2C9 inhib: 52*; CYP2C9 act: 0.5

Results for COc1ccc(NC(=O)CNS(=O)(=O)c2cccs2)c(OC)c1 ?
sEH inhibitor: -10; CYP2C19 activ: 0.4; CYP2C19 inh: 57*; sEH act: 10; CYP2C9 inhib: 40; CYP2C9 act: 0.6

How did Cc1ccc(OCC(=O)NNC(=O)c2cc3ccccc3o2)cc1C do in these assays?
sEH inhibitor: 0; CYP2C19 activ: 1; CYP2C19 inh: 1; sEH act: -1; CYP2C9 inhib: -13; CYP2C9 act: 1.1

How did CCOC(=O)C1=C(c2ccccc2)Nc2ncnn2C1c1ccccn1 (stereo not given) do in these assays?
sEH inhibitor: -2; CYP2C19 activ: 1.1; CYP2C19 inh: -8; sEH act: 3; CYP2C9 inhib: -29; CYP2C9 act: 1.3

Results for O=C(COC(=O)C1CC2C=CC1C2)NCc1ccco1 (stereo not given) ?
sEH inhibitor: 1; CYP2C19 activ: 0.4; CYP2C19 inh: 64*; sEH act: 0; CYP2C9 inhib: 16; CYP2C9 act: 0.8

What do the screens show for `CC1CCN(C(c2ccccc2)c2nnnn2C(C)(C)C)CC1` (stereo not given)?
CYP2C19 activ: 0.9; CYP2C19 inh: 10; CYP2C9 inhib: -3; CYP2C9 act: 1

Results for CCOC(=O)c1c(NC(=O)c2nn(CC)cc2Br)sc(C)c1C ?
sEH inhibitor: -4; CYP2C19 activ: 0.8; CYP2C19 inh: 20; sEH act: -2; CYP2C9 inhib: 76*; CYP2C9 act: 0.2

How did O=C(CCS(=O)(=O)Cc1ccccc1)NCC1CCCO1 (stereo not given) do in these assays?
sEH inhibitor: -14; CYP2C19 activ: 1; CYP2C19 inh: -4; sEH act: 18; CYP2C9 inhib: -10; CYP2C9 act: 1.1

How did Cc1cnc(NC(=O)COc2cccc3c2OC(C)(C)C3)s1 do in these assays?
sEH inhibitor: 8; CYP2C19 activ: 0.9; CYP2C19 inh: 12; sEH act: -9; CYP2C9 inhib: 24; CYP2C9 act: 0.8

How did Cc1cccc(CSc2nnc(-c3ccccn3)n2N)c1 do in these assays?
sEH inhibitor: 13; CYP2C19 activ: 0.4; CYP2C19 inh: 60*; sEH act: -12; CYP2C9 inhib: -42; CYP2C9 act: 1.4

Results for Cc1ccc(C(=O)c2ccc([N+](=O)[O-])cc2)c(C)c1 ?
sEH inhibitor: 8; CYP2C19 activ: 0.2; CYP2C19 inh: 82*; sEH act: -6; CYP2C9 inhib: 60*; CYP2C9 act: 0.4

What do the screens show for `COc1ccc(CC(=O)N2CCN(c3ccccn3)CC2)cc1`?
sEH inhibitor: -2; sEH act: 7

What do the screens show for `Cc1csc(NC(=O)C2CCCN(S(=O)(=O)c3cnc[nH]3)C2)n1` (stereo not given)?
CYP2C19 activ: 1; CYP2C19 inh: 0; CYP2C9 inhib: 13; CYP2C9 act: 0.9

How did S=c1nc(-c2ccc(Br)cc2)oc2c1CCCC2 do in these assays?
sEH inhibitor: -10; CYP2C19 activ: 1.1; CYP2C19 inh: -7; sEH act: 13; CYP2C9 inhib: 1; CYP2C9 act: 1

Results for Nc1nonc1-c1noc(CCCN2C(=O)c3ccccc3C2=O)n1 ?
CYP2C19 activ: 0.4; CYP2C19 inh: 57*; CYP2C9 inhib: 12; CYP2C9 act: 0.9

What do the screens show for `CC1CN(c2nc3c(c(=O)[nH]c(=O)n3C)n2Cc2ccccc2F)CC(C)O1` (stereo not given)?
CYP2C19 activ: 1; CYP2C19 inh: 1; CYP2C9 inhib: 19; CYP2C9 act: 0.8

Results for Cc1cc(=O)[nH]c(SCCCOc2ccccc2Cl)n1 ?
sEH inhibitor: 15; CYP2C19 activ: 0.5; CYP2C19 inh: 45; sEH act: -15; CYP2C9 inhib: 29; CYP2C9 act: 0.7

Results for CCOc1ccc(C(=O)NCC(=O)OCC(=O)Nc2ccccc2OC)cc1 ?
sEH inhibitor: 8; CYP2C19 activ: 0.5; CYP2C19 inh: 46; sEH act: -7; CYP2C9 inhib: -21; CYP2C9 act: 1.2

Results for COc1ccc(-c2csc(Nc3cccnc3)n2)cc1OC ?
sEH inhibitor: 9; CYP2C19 activ: 0.2; CYP2C19 inh: 79*; sEH act: -6; CYP2C9 inhib: 22; CYP2C9 act: 0.8

How did Cc1cc(NC(=O)COc2ccc(Cl)cc2Cl)n(-c2ccccc2)n1 do in these assays?
sEH inhibitor: 6; CYP2C19 activ: 0.3; CYP2C19 inh: 71*; sEH act: -5; CYP2C9 inhib: 34; CYP2C9 act: 0.7

Assay outcomes (PubChem)
